# The campaign covered roughly 1,900 compounds. About 250 (13%) were called active. Another 4% or so got no clear call; they are omitted.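 Rule for the calls: active = fitted curve reaches 40% rescue activity at or below the top valid dose, in every test run; inconclusive = test runs disagree, some active and some inactive; inactive = every run misses the threshold or moves the wrong way.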 These entries were drawn from the full list. Results with a measured potency or affinity are listed apart.
# Assay: rescue of simvastatin-induced ATP loss – cell-based, C2C12 myotubes, ATP luminescence, cherry pick, dose response (AID 624405);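 note: myotubes are challenged with simvastatin at 10 µM to lower ATP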
# Conditions: 48 h, scaled: DMSO wells 0, geranylgeraniol wells 100; series mostly up to 19.5 µM
row,SMILES,outcome
1,C[C@@H]1CCCCO[C@@H](CN(C)S(=O)(=O)c2ccc(F)cc2)[C@H](C)CN([C@@H](C)CO)C(=O)c2cc(NC(=O)Nc3cccc4ccccc34)ccc2O1,inactive
2,C[C@@H]1CN([C@@H](C)CO)S(=O)(=O)c2ccc(/C=C/c3ccccc3)cc2O[C@@H]1CN(C)C(=O)NC1CCCC1,inactive
3,CCCn1c(SCC(=O)c2ccc(OC)c(OC)c2)nc2c1c(=O)n(C)c(=O)n2C,inactive
4,Cc1ccc(N(C(=O)Cn2nnc3ccccc32)C(C(=O)NCc2ccco2)c2ccc(C)o2)cc1 (stereo not given),inactive
5,C[C@@H]1CN([C@H](C)CO)C(=O)Cc2cc(NS(=O)(=O)c3ccc(F)cc3)ccc2O[C@H]1CN(C)Cc1ccc(Cl)c(Cl)c1,inactive
6,C[C@@H]1CN([C@@H](C)CO)C(=O)Cc2cc(NS(=O)(=O)c3ccc(Cl)cc3)ccc2O[C@H]1CN(C)Cc1ccc(Cl)c(Cl)c1,inactive
7,C[C@@H]1CN([C@H](C)CO)C(=O)Cc2cc(NS(=O)(=O)c3ccc(F)cc3)ccc2O[C@@H]1CN(C)Cc1ccc(C(F)(F)F)cc1,inactive
8,C[C@@H]1CN([C@H](C)CO)C(=O)Cc2cc(NS(=O)(=O)c3ccc(F)cc3)ccc2O[C@@H]1CN(C)Cc1ccc(Cl)c(Cl)c1,inactive
9,C[C@@H]1CN([C@H](C)CO)C(=O)Cc2cc(NS(=O)(=O)c3ccc(F)cc3)ccc2O[C@H]1CN(C)Cc1ccc(C(F)(F)F)cc1,inactive
10,C[C@H](CO)N1C[C@H](C)[C@@H](CN(C)Cc2ccc(Cl)c(Cl)c2)Oc2ccc(NS(=O)(=O)c3ccc(Cl)cc3)cc2CC1=O,inactive
11,CCCCc1ccc(S(=O)(=O)NCCc2ccncc2)cc1,inactive
12,C[C@H](CO)N1C[C@H](C)[C@H](CN(C)S(=O)(=O)c2ccc(F)cc2)Oc2ncc(C#Cc3cccc(F)c3)cc2C1=O,inactive
13,CCOC(=O)C1(C)NC(c2ccc(N(C)C)cc2)C2C(=O)N(c3ccc(OC)cc3)C(=O)C21 (stereo not given),inactive
14,C[C@@H]1CN([C@@H](C)CO)C(=O)c2cc(NS(C)(=O)=O)ccc2O[C@@H](C)CCCCO[C@@H]1CN(C)S(=O)(=O)c1ccc(Cl)cc1,inactive
15,CCOc1nc(Nc2ccc(F)cc2)nc(N2CCN(c3ccc(OC)cc3)CC2)n1,inactive
16,C[C@H]1CN([C@@H](C)CO)C(=O)c2cc(NC(=O)Nc3ccc4c(c3)OCO4)ccc2O[C@@H]1CN(C)C(=O)Nc1ccc(C(F)(F)F)cc1,inactive
17,O=C(CN(Cc1ccccc1C(F)(F)F)C(=O)CNC(=O)c1ccco1)NC1CCCC1,inactive
18,Cc1cc(Cl)c(S(=O)(=O)N2CC(C)OC(C)C2)cc1OCC(N)=O (stereo not given),inactive
19,C[C@@H]1CN([C@@H](C)CO)C(=O)c2cc(NC(=O)CCC(F)(F)F)ccc2O[C@@H](C)CCCCO[C@@H]1CN(C)Cc1ccc(C(F)(F)F)cc1,inactive
20,Cc1ccc(C(=O)Nc2c(C(=O)N3CCOCC3)cnn2-c2ccccc2)cc1,inactive
21,Cc1cccc(NS(=O)(=O)c2ccc(-n3cccn3)cc2)c1C,inactive
22,COc1ccc(NC(=O)CC2C(=O)NCCN2C(=O)c2ccc(Cl)cc2)cc1 (stereo not given),inactive
23,C[C@H]1CN([C@@H](C)CO)C(=O)Cc2cc(NS(=O)(=O)c3cn(C)cn3)ccc2O[C@H]1CN(C)Cc1ccc(Cl)c(Cl)c1,inactive
24,COc1ccc(C#Cc2ccc3c(c2)O[C@H](CN(C)C(=O)Nc2cccc(OC)c2)[C@H](C)CN([C@@H](C)CO)S3(=O)=O)cc1,inactive
25,C[C@H]1CN([C@@H](C)CO)S(=O)(=O)c2ccc(C#Cc3ccccc3)cc2O[C@@H]1CN(C)C(=O)Cc1ccccn1,inactive
26,COc1ccc(C#Cc2ccc3c(c2)O[C@H](CN(C)C(=O)Nc2cccc(OC)c2)[C@H](C)CN([C@H](C)CO)S3(=O)=O)cc1,inactive
27,C[C@H]1CN([C@@H](C)CO)S(=O)(=O)c2ccc(Br)cc2O[C@@H]1CN(C)S(=O)(=O)c1ccc(F)cc1,inactive

row,SMILES,outcome
1,C[C@H](CO)N1C[C@H](C)[C@H](CN(C)C(=O)Nc2cc(F)ccc2F)Oc2cc(C#CC3CC3)ccc2S1(=O)=O,inactive
2,C[C@H](CO)N1C[C@H](C)[C@@H](CN(C)S(=O)(=O)c2ccc(F)cc2)Oc2cc(Br)ccc2S1(=O)=O,inactive
3,O=c1oc2cc(OCc3ccc(F)cc3F)ccc2cc1-c1ccccn1,inactive
4,CC(=O)C[C@@H](O)CC(=O)[C@@H]1OC(=O)CCCCCCc2ccccc21,inactive
5,Cc1ccc(NS(=O)(=O)c2ccc(-c3ccc(=O)[nH]n3)o2)cc1Cl,inactive
6,Cc1noc(C)c1S(=O)(=O)Nc1ccc2c(c1)C(=O)N([C@@H](C)CO)C[C@H](C)[C@H](CN(C)S(=O)(=O)c1ccc(Cl)cc1)OCCCC[C@@H](C)O2,inactive
7,O=C(CN1CCOCC1)N1CCN(c2nnc(-c3ccccc3)c3ccccc23)CC1,inactive
8,Nn1c(SCC(=O)Nc2ccc(S(=O)(=O)N3CCCC3)cc2)nnc1C(F)(F)F,inactive
9,CCOC(=O)c1ccn(-c2nc(-c3ccco3)cc(C(F)(F)F)n2)n1,inactive
10,CCn1c(SCC(=O)NCc2cccs2)nnc1-c1ccco1,inactive
11,Cc1occc1-c1nnc(SCC(=O)c2ccc(Cl)cc2)n1CC1CCCO1 (stereo not given),inactive
12,Cc1cc(Cl)c(S(=O)(=O)Nc2ccc3c(c2)OCO3)cc1OCC(N)=O,inactive
13,O=C(CN1CCN(S(=O)(=O)c2ccc(Br)cc2)CC1)Nc1ccc2c(c1)OCCO2,inactive
14,C[C@@H]1CN([C@H](C)CO)C(=O)c2cccc(NC(=O)C3CCCCC3)c2O[C@@H]1CN(C)S(=O)(=O)c1ccc(Cl)cc1,inactive
15,Cc1ccc(C2C(=O)N(C3CCC(C)CC3)CC(=O)N2C2CCCC2)cc1 (stereo not given),inactive
16,COc1cc(OC)cc(-c2nc(N)n[nH]2)c1,inactive
17,Cc1cccc(NC(=O)c2ccccc2C(=O)O)c1,inactive
18,O=C(Nc1cccc(NC(=O)c2ccccc2F)c1)c1ccccc1,inactive
19,C[C@H](CO)N1C[C@H](C)[C@@H](CN(C)C(=O)Nc2ccc(F)cc2)OCCCC[C@H](C)Oc2ccc(NC(=O)Cc3ccccc3)cc2C1=O,inactive
20,Cc1cccc(OCC(=O)Nc2cc(C)on2)c1,inactive
21,Cc1ccc2nc(-c3ccccc3Cl)cc(C(=O)Nc3cc(C)on3)c2c1,inactive
22,Cc1cccc(-c2noc(Cc3ccc(Cl)cc3)n2)c1,inactive
23,Cc1cc(C)cc(NC(=O)c2ccc(CSc3nnc(C)s3)cc2)c1,inactive
24,COc1ccc(NC(=O)Nc2ccc3c(c2)C(=O)N([C@@H](C)CO)C[C@@H](C)[C@@H](CN(C)Cc2ccc(C(F)(F)F)cc2)OCCCC[C@H](C)O3)cc1,inactive
25,CCOc1ccc(-c2nc(CSCC(=O)NCCN3CCOCC3)c(C)o2)cc1,inactive
26,COc1ccc(NC(=O)Nc2cccc3c2O[C@@H](CN(C)C(=O)Nc2cccc4ccccc24)[C@H](C)CN([C@H](C)CO)C3=O)cc1,inactive
27,Cc1cc(=O)[nH]c(Nc2c(C)n(C)n(-c3ccccc3)c2=O)n1,inactive

row,SMILES,outcome
1,Cn1ccnc1SCC(=O)Nc1ccccc1,inactive
2,O=C(Cc1cccs1)Nc1nnc(Cc2ccccc2)s1,inactive
3,CCOC(=O)c1cnn(-c2ccccc2)c1-n1cccc1,inactive
4,CC(=O)O[C@@H]1[C@H]2[C@@H](C[C@@H](C)[C@@H]3C=CC(=O)[C@@]13C)OC(=O)[C@@H]2C,inactive
5,COc1ccc(S(=O)(=O)NCCC(=O)NCc2ccccc2)cc1,inactive
6,COc1ccc(S(=O)(=O)NC(CC(=O)NCc2ccc3c(c2)OCO3)c2ccco2)cc1 (stereo not given),inactive
7,O=C(Nc1ncn[nH]1)c1c(Cl)ccc(Cl)c1Cl,inactive
8,CCCS(=O)(=O)N1CCCC(C(=O)NCCN2CCC(Cc3ccccc3)CC2)C1 (stereo not given),inactive
9,CCOC(=O)CC(=O)CSc1ncc(C(=O)OCC)c(N)n1,inactive
10,CC(=O)N(C)c1ccc(NC(=O)Cc2cccc3ccccc23)cc1,inactive
11,C[C@H]1CN([C@@H](C)CO)C(=O)c2cccc(NS(=O)(=O)c3ccc(Cl)cc3)c2O[C@H]1CN(C)Cc1ccc(-c2ccccc2)cc1,inactive
12,COc1ccc(OCC(O)CN2C(=O)NC(C)(C)C2=O)cc1 (stereo not given),inactive
13,CN(C)CCCNc1ncnc2c1cnn2Cc1ccccc1Cl,inactive
14,Cc1ccc(CC(=O)c2ccc(Cl)cc2)cc1,inactive
15,CNC(=O)Cn1ncc2c(C)n(Cc3ccc(C)cc3)c(C)c2c1=O,inactive
16,COC(=O)c1cccc(OCC(O)Cn2ccnc2)c1 (stereo not given),inactive
17,C[C@H]1CN([C@@H](C)CO)C(=O)Cc2cc(NS(=O)(=O)c3ccc(F)cc3)ccc2O[C@@H]1CN(C)Cc1ccc2c(c1)OCO2,inactive
18,C[C@H]1CN([C@@H](C)CO)C(=O)c2cccc(NC(=O)Nc3ccc4c(c3)OCO4)c2O[C@H]1CN(C)S(=O)(=O)c1ccc(Cl)cc1,inactive
19,C[C@@H]1CCCCO[C@@H](CN(C)CC2CCCCC2)[C@@H](C)CN([C@H](C)CO)C(=O)c2cc(NS(=O)(=O)c3ccc(F)cc3)ccc2O1,inactive
20,Cc1ccc(C(=O)NNC(=O)C2CCN(Cc3ccc(Cl)c(Cl)c3)CC2)cc1,inactive
21,C[C@H](CO)N1C[C@H](C)[C@@H](CN(C)CC2CCCCC2)Oc2ccc(NS(=O)(=O)c3ccc(Cl)cc3)cc2CC1=O,inactive
22,C[C@@H]1CN([C@H](C)CO)C(=O)Cc2cc(NS(=O)(=O)c3ccc(F)cc3)ccc2O[C@H]1CN(C)CC1CCCCC1,inactive
23,COc1ccc(S(=O)(=O)Nc2ccc3c(c2)CC(=O)N([C@@H](C)CO)C[C@H](C)[C@@H](CN(C)Cc2ccccc2)O3)cc1,inactive
24,C[C@@H]1CN([C@H](C)CO)C(=O)Cc2cc(NS(=O)(=O)c3ccc(Cl)cc3)ccc2O[C@H]1CN(C)Cc1ccc2c(c1)OCO2,inactive
25,C[C@@H]1CN([C@H](C)CO)C(=O)Cc2cc(NS(=O)(=O)c3ccc(Cl)cc3)ccc2O[C@@H]1CN(C)Cc1ccc(C(F)(F)F)cc1,inactive
26,COc1ccc(CN(C)C[C@H]2Oc3ccc(NS(=O)(=O)c4ccc(F)cc4)cc3CC(=O)N([C@H](C)CO)C[C@H]2C)cc1,inactive

# Source: PubChem BioAssay AID624405 (Broad Institute, 2012)
